PubChem BioAssay AID504332 (National Center for Advancing Translational Sciences (NCATS), 2011)
The whole screen tested about 350,000 compounds, of which about 31,000 (8.9%) were called active. About 15% were inconclusive and are not listed. Shown is part of a subset that was picked to be rich in actives. A number with no mark means an inactive call. Calls follow the shape of the dose curve; as a rule, active = well fitted inhibition curve with a large enough effect; inconclusive = small, poorly fitted or top-dose-only effect; inactive = no such curve, though single readings can be large or run the other way.

These molecules were tested against Histone-lysine N-methyltransferase EHMT2 (Homo sapiens) (UniProt Q96KQ7) (assay: qHTS Assay for Inhibitors of Histone Lysine Methyltransferase G9a). Details: G9a H3K9 monomethylation, AlphaScreen, 2 h; series mostly up to 59 µM; activity, negative = inhibition: at the top concentration.
How it was run: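 Using a bead-based AlphaScreen, monomethylated H3K9 product from 2 h room-temperature reactions (G9a 20 nM, peptide 500 nM, SAM 20 uM) was detected with 0.5 ug/mL rabbit anti-H3K9me1 antibody.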
% is scaled to controls: 0 for no effect and ±100 for the full control effect; potency is read from the fitted curve at half-maximal effect.
Also: nearly all actives have a fitted effect of over 75% in size.

Sequence of Histone-lysine N-methyltransferase EHMT2 (Homo sapiens) (Q96KQ7 913-1193 limits assumed): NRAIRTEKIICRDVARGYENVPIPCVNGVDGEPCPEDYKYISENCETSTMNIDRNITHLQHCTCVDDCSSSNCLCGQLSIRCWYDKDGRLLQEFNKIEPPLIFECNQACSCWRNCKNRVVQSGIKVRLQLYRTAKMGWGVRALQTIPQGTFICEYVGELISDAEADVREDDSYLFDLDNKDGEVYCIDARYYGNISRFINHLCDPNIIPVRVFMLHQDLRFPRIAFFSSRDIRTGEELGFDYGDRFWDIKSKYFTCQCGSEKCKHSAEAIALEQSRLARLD

SMILES	activity, negative = inhibition	Potency
CN(C(=O)c1ccno1)c1nnc(-c2cccnc2)s1	19.5%	–
CC(=O)c1ccc2c(ccc3ccccc32)c1	-4.88%	–
CN(C)CCCn1c(N)c(C#N)c2nc(C#N)c(C#N)nc21	–	25.1 µM (active)
O=C(N/N=C\c1cccnc1)c1cc(-c2ccccc2)nc2c(Cl)cccc12	8.22% [at 102 µM]	–
C/C(=N\Nc1ncc(Cl)cc1Cl)c1ccc(S(=O)(=O)NCc2ccco2)cc1	-15.6%	–
Cc1ccc(-c2nc(C)sc2CC(=O)O)cc1	-39.5%	–
CC1=NN(Cc2ccccc2)C(=O)/C1=C/c1ccc(N(C)C)cc1	–	10 µM (active)
CN(CC(=O)NC(=O)Nc1ccccc1F)Cc1ccccc1	2.2% [at 0.501 µM]	–
O=C(/C=C/c1cccc(C(F)(F)F)c1)N1CCN(c2ccccn2)CC1	13.1% [at 102 µM]	–
Cc1ccc(NC(=O)CCCn2c(=O)c3cccn3c3ccccc32)cc1Cl	-46.8%	–
Cc1ccc(C(=O)Nc2ccc(OCc3cc(=O)n4c5c(sc4n3)CCCC5)cc2)cc1	7.45%	–
CCSc1ccccc1C(=O)Nc1ccc2c(c1)OCO2	–	3.98 µM (active)
O=C(Nc1ccc(NC(=O)c2ccc3c(c2)OCO3)cc1)c1cccc(Cl)c1	0.511% [at 12.7 µM]	–
COc1ccc(S(=O)(=O)NCCc2c[nH]c3ccccc23)cc1OC	-7.41% [at 102 µM]	–
O=C(Cn1c(=O)sc2ccccc21)Nc1nc2c(s1)CCCC2	-39.4% [at 102 µM]	–
CCOc1ccccc1CNCc1c(C(=O)O)c(C)n(Cc2ccc(C)cc2)c1C	-1.87%	–

SMILES	activity, negative = inhibition	Potency
C=CCOC(=O)C1=C(C)NC(SCC(=O)OCC)=C(C#N)C1c1ccc(C)cc1 (stereo unspecified)	-0.268% [at 102 µM]	–
CCCn1c(=S)[nH]c2ccc(C(F)(F)F)cc21	–	11.2 µM (active)
Cc1cnc(CN(C)C(=O)CC2C(=O)NCCN2Cc2cccc(F)c2F)[nH]1 (stereo unspecified)	-5.82% [at 102 µM]	–
COc1ccc(/C=C(\NC(=O)c2ccccc2)C(=O)NCCN2CCOCC2)cc1OC	11.3% [at 102 µM]	–
Cc1ccc(F)cc1NC(=O)CCSc1nc(-c2ccco2)cc(C(F)(F)F)n1	-7.82%	–
COc1ccccc1NC(=O)C1CCCN1S(=O)(=O)c1ccc(Cl)cc1 (stereo unspecified)	34.2% [at 102 µM]	–
O=C(N/N=C/c1ccc(OCc2ccccc2)cc1)c1ccc(O)cc1	6.52% [at 102 µM]	–
COc1ccc(OC)c(NC(=O)CSc2nc3ccccc3nc2N2CCCCC2)c1	29.4%	–
CC(C)c1nc2ccc(C(=O)O)cc2[nH]1	9.16% [at 102 µM]	–
Cc1cc(C)cc(NC(=O)Cn2nc(N3CCN(c4ccccc4)CC3)ccc2=O)c1	-31.5%	–
Cc1ccc(-c2noc(C3CCCN(C(=O)c4cccc(Cl)c4)C3)n2)o1 (stereo unspecified)	–	39.8 µM (active)
O=C(CSc1cccc[n+]1[O-])NCCCc1ccccc1	4.67% [at 102 µM]	–
Cc1ccc(Nc2cc(C)nc3c(C)ccc([N+](=O)[O-])c23)cc1	–	11.2 µM (active)
O=C(CP(=O)(c1ccccc1)c1ccccc1)N1CCOCC1	71.6% [at 102 µM]	–
CCCCOc1ccc(CNC(=O)c2ccc3c(c2)N(C)C(=O)C2CCCCN32)cc1 (stereo unspecified)	0.427%	–
